Shiga toxin inh: A qHTS for Small Molecule Inhibitors of Shiga Toxin; Vero cells, Shiga toxin protein synthesis inhibition reporter; inhibition, % at 38.7 µM; hit rate 9.2% among 290,000; AID 2315, 2010; in the data active = inhibition mostly above about 28%, no sharp cut-off; inactive = mostly below about 43%; also: 0% is about no effect
Sm TGR inh: qHTS Assay for the Inhibitors of Schistosoma Mansoni Peroxiredoxins; hit rate 3% among 360,000; purified TGR, DTNB reduction, TNB absorbance 405 nm; Potency, µM (titrated, usually from 114 µM), for the others: top-dose activity change, negative = inhibition, usual class: inhibitors; AID 485364, 2010; active = well fitted inhibition curve with a large enough effect; inconclusive = small, poorly fitted or top-dose-only effect; inactive = no such curve, though single readings can be large or run the other way; also: potency is read from the fitted curve at half-maximal effect; % is scaled to controls: 0 for no effect and ±100 for the full control effect; nearly all actives have a fitted effect of over 60% in size
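TGR 20 nM + NADPH 100 uM (dispensed conc.), cpd preinc 15 min RT; start with NADPH (500 uM addition) then DTNB (15 mM addition). Kinetic TNB absorbance, 405 nm filter. Four-parameter Hill fit across titration.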
CHX counter: Cycloheximide Counterscreen for Small Molecule Inhibitors of Shiga Toxin | cell reporter, cycloheximide protein synthesis inhibition counterscreen | max response, % | hit rate 12% among 300,000; in the data active = max response mostly above about 13%, no sharp cut-off; inactive = mostly below about 14%; also: read at 38.3 µM for the half of the compounds with a filed dose; 0% is about no effect
FMDV inh: High Throughput Screening for Foot and Mouth Disease Virus Antivirals. hit rate 1.2% among 410,000. Potency, µM (series often up to 57.9 µM), without a hit: top-dose activity change, negative = inhibition, actives largely listed as inhibitors. FMDV antiviral cell-based qHTS. AID 1159524, 2015; calls by dose curve; tested in HEK293T cells; also: read-out not given here; potency is read from the fitted curve at half-maximal effect; % is scaled to controls: 0 for no effect and ±100 for the full control effect; nearly all actives have a fitted effect of over 45% in size
Numbers without * were called inactive; ? = inconclusive; . = no result given; + = active, no number. An excerpt weighted towards active compounds, which were near 12% of everything screened.

SMILES	Shiga toxin inh	Sm TGR inh	CHX counter	FMDV inh
Cc1ccc(C(=O)Nc2cccc(C(=O)O)c2)cc1S(=O)(=O)N1CCOCC1	39	7%	24*	.
Cc1ccc(/C=C2/NC(=O)N(Cc3ccccc3F)C2=O)o1	-1	?	5	-16%
CCCN1CN=C(Nc2nc3ccccc3o2)NC1	130*	8%	32*	56%
CS(=O)(=O)N1CCN(c2ccc(NC(=O)Cc3ccccc3)cc2)CC1	44	3%	22	.
COc1cc(C(=O)NCC(=O)N/N=C/c2ccco2)cc(OC)c1OC	-2	-4%	-2	-17%
Cc1cc(C(=O)Nc2cccnc2)cs1	15	1%	12*	30%
COc1ccc(CCCC(=O)N/N=C/c2cccc(OC)c2O)cc1C	52*	3%	28*	-20%
COCCCN1CN=C(Nc2nc3ccccc3o2)NC1	61*	1%	40*	70%
Cc1noc(C(=O)Nc2ccc(F)cc2F)c1Cl	44	?	31*	19%
COc1cccc(CNC(=O)CN(c2ccc(C(C)C)cc2)S(=O)(=O)c2c(C)n[nH]c2C)c1	.	-13%	.	-29%
CCN1C(=O)N/C(=C/c2ccc(C)o2)C1=O	12	35µM*	1	-1%
CC1=C/C(=N\NC(=O)c2ccccc2)CC1	+	0%	43*	0%
COc1cc(Cl)c(NC(=O)c2cc(S(=O)(=O)N3CCCCC3)c[nH]2)c(OC)c1	.	-9%	.	-5%
O=C(Nc1ccccc1)c1ccc(NCc2ccco2)c(S(=O)(=O)N2CCOCC2)c1	16	32µM*	10.0*	-4%
C/C=C(\CS(=O)(=O)c1ccccc1)S(=O)(=O)c1ccccc1	44*	35µM*	15*	-10%
CCC(C)/C=C/C1=CC2=C(Cl)C(=O)C3(C)OC(=O)C(C(=O)C(C)C(C)O)C3C2=CO1 (stereo not given)	-8	50µM*	-1	13%
COc1cc(NC2c3ncccc3C(=O)N2Cc2ccco2)cc(OC)c1 (stereo not given)	-1	45µM*	9	4%
Cc1ccc(C(=O)Nc2cccnc2)cc1Cl	41*	2%	26*	0%
O=C(NCCSCc1ccccc1)C1CCN(S(=O)(=O)Cc2ccccc2)CC1	.	0%	.	-21%
CCN1CCN(C(=O)c2cnn(-c3ncc4c(n3)-c3ccccc3CCC4)c2COC)CC1	.	.	.	9%
Cc1ccc(C(=O)Nc2cccc(C(=O)O)c2)cc1S(=O)(=O)N1CCCCC1	132*	24%	87*	-47%
OCCN1CN=C(Nc2nc3ccccc3o2)NC1	-4	-1%	-1	-4%
Cc1cccc(C)c1-n1ncc(C(=O)N2CCN(c3ccccn3)CC2)c1C1CCN(C(=O)OC(C)(C)C)CC1	.	-2%	.	-28%
O=C(CSc1nc2ccccc2o1)NCC1CCCO1 (stereo not given)	.	-3%	.	12%
CN1CCN(c2ccc(NC(=O)Cc3ccccc3)cc2)CC1	75*	0%	55*	64%
SMILES	Shiga toxin inh	Sm TGR inh	CHX counter	FMDV inh
CCCN1C(=O)/C(=C/c2ccc(C)o2)NC1=S	30	6.3µM*	16	.
CSc1ccc(Cc2ccc(Cl)cc2Cl)nn1	38	-26%	22*	30%
CCN1C(=O)/C(=C/c2ccc(C)o2)N(C)C1=S	11	28µM*	16*	26%
CCCN1C(=O)/C(=C/c2ccc(OCC(=O)OCC)cc2)NC1=S	-18	-16%	2	17%
Cc1ccc(C(=O)Nc2cccc(C(=O)N3CCOCC3)c2)cc1	70	11%	18	-2%
CC(C)(C)c1ccc(C(=O)Nc2cccc(C(=O)N3CCOCC3)c2)cc1	57*	0%	45*	-20%
O=C(Cc1ccccc1)Nc1ccc(N2CCCCC2)cc1	83*	-1%	31*	40%
CCc1ccccc1NC(=O)c1onc(C)c1Cl	12	7%	4	-12%
Cc1ccc(O)c(NC(=O)c2onc(C)c2Cl)c1	66*	-5%	30*	28%
Cc1ccc(/C=C2/NC(=O)N(Cc3ccc(Br)cc3)C2=O)o1	1	50µM*	-5	-17%
O=C(COc1ccccc1N1C(=O)c2ccccc2C1=O)c1ccc(Cl)cc1	34*	2%	20*	5%
NNc1ccc(Cc2ccc(Cl)cc2Cl)nn1	16	-7%	-3	-3%
Cc1ccc(C(=O)Nc2cccnc2)cc1S(=O)(=O)N1CCCC1	31	0%	20*	2%
O=C(NCC1CCC2(CCN(Cc3c[nH]c4ccccc34)CC2)O1)C1CCOCC1 (stereo not given)	.	.	.	4%
c1ccc2oc(NC3=NCN(CC4CCCO4)CN3)nc2c1 (stereo not given)	81*	-1%	29*	49%
